Test systems include HCT-15 colon; HT29 colon; SNB-75 CNS; SNB-19 CNS; U251 CNS; PC-3 prostate; SK-MEL-5 melanoma; UACC-62 melanoma; LOX IMVI melanoma; SK-MEL-28 melanoma; SK-MEL-2 melanoma; EKVX NSCLC; SN12C renal; UO-31 renal; TK-10 renal; ACHN renal; CAKI-1 renal; A498 renal; CCRF-CEM leukemia; MOLT-4 leukemia.
Holding throughout (assay): NCI-60 one-dose screen, 48 h (100 = growth as untreated, 0 = no growth, -100 = all killed)
Common to all, as to conditions: 10 µM unless noted

This is part of a sample that, as a whole, favours compounds with a hit. Of some 83,000 tested, about 20% had one in any assay.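 In brief: 96-well plates, 48 h treatment, single concentration, percent growth endpoint.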 Values without a mark were called inactive. Calls of active or inactive are those of the source. The calls were made as follows: active = growth percent below 10; inactive = the rest.

Consider `COc1ccc(C(O)c2cc3c(N)c(C(=O)Nc4ccc(Br)cc4)sc3nc2C)cc1` (configuration not stated), for which the growth was 18.2% in the assay on HCT-15 colon; -34.2% (active) in the assay with HT29 colon; -10.8% (active) with SNB-75 CNS; 36.1% in the assay on SNB-19 CNS; 17.2% with U251 CNS; 18.2% in the assay with PC-3 prostate. Moreover, the growth was 16.4% in the assay with SK-MEL-5 melanoma; 26.1% in the assay on UACC-62 melanoma; 33.4% in the assay with LOX IMVI melanoma; 60% in the assay on SK-MEL-28 melanoma; 33.7% in the assay on SK-MEL-2 melanoma; 32% with EKVX NSCLC. Besides, the growth is 36% in the assay on SN12C renal; 43% in the assay on UO-31 renal; 39.5% in the assay on TK-10 renal; 37.8% with ACHN renal; 32.5% in the assay with CAKI-1 renal; -1.93% (active) in the assay with A498 renal. The results for the growth in the assay on CCRF-CEM leukemia and in the assay with MOLT-4 leukemia were 6.36% (active) and 17.5%, respectively.
Take `CC(=O)c1c(C)[nH]c(-c2nc3ccc(N4CCN(C)CC4)cc3[nH]2)c1-c1ccccc1`: the growth in the assay on HCT-15 colon was 14.9%; in the assay on HT29 colon, 14.5%; in the assay on SNB-75 CNS it was -10.6% (active); in the assay with SNB-19 CNS, 33.2%; in the assay on U251 CNS it was 44.7%; in the assay on PC-3 prostate, 32%. The growth with SK-MEL-5 melanoma is 11.8%; in the assay on UACC-62 melanoma, 14.3%; in the assay on LOX IMVI melanoma, 6.13% (active); in the assay with SK-MEL-28 melanoma, 47.3%; in the assay on SK-MEL-2 melanoma, 48.6%; with EKVX NSCLC it was 35.5%. Also, the growth was 37.7% in the assay with SN12C renal; 5.51% (active) in the assay on UO-31 renal; 23.9% in the assay on TK-10 renal; 19.4% with ACHN renal; 7.67% (active) in the assay with CAKI-1 renal; 31.8% with A498 renal. The growth in the assay with CCRF-CEM leukemia is 49.1%; in the assay with MOLT-4 leukemia it was 50.7%.
On to `N/C(=N\N=C\c1cc2ccccc2[nH]1)N/N=C/c1cc2ccccc2[nH]1`, for which the growth in the assay with HCT-15 colon is 93.5%; with HT29 colon, 95.7%; in the assay with SNB-75 CNS it was 85.9%; in the assay with SNB-19 CNS, 97.6%; in the assay on U251 CNS, 101%; in the assay on PC-3 prostate, 89.3%. Moreover, the growth in the assay on SK-MEL-5 melanoma is 84.9%; in the assay on UACC-62 melanoma, 99.2%; in the assay with LOX IMVI melanoma, 98.4%; in the assay on SK-MEL-28 melanoma it was 103%; with SK-MEL-2 melanoma, 100%; in the assay with EKVX NSCLC, 79.7%. Further, the growth in the assay with SN12C renal was 89.9%; in the assay with UO-31 renal, 74.1%; in the assay on TK-10 renal, 116%; in the assay on ACHN renal, 109%; in the assay on CAKI-1 renal it was 87.3%; in the assay on A498 renal, 95.6%. The growth with CCRF-CEM leukemia is 84.4%.
In the case of `O=S(=O)(NCCCNc1nccc(-c2c(-c3ccccc3)nc3occn23)n1)c1ccc(Cl)cc1`, the growth in the assay with HCT-15 colon is 79.8%; in the assay on HT29 colon it was 47.5%; in the assay on SNB-75 CNS it was 95.6%; with SNB-19 CNS it was 97.8%; in the assay with U251 CNS, 86.6%; in the assay with PC-3 prostate, 72.1%. The growth in the assay on SK-MEL-5 melanoma was 70.3%; in the assay with UACC-62 melanoma it was 68.8%; in the assay with LOX IMVI melanoma it was 72.7%; in the assay with SK-MEL-28 melanoma, 90%; in the assay with SK-MEL-2 melanoma, 88.3%; in the assay with EKVX NSCLC, 89.1%. The growth in the assay with SN12C renal is 68.2%; in the assay with UO-31 renal, 44.4%; in the assay on TK-10 renal, 102%; with ACHN renal, 58.3%; in the assay with CAKI-1 renal it was 62%; with A498 renal, 83.1%. The growth is 75.5% in the assay with CCRF-CEM leukemia and 68.1% in the assay with MOLT-4 leukemia.
Consider `CC(=O)O[C@H]1CC[C@@]2(C)[C@@H](CC[C@@H]3[C@@H]2CC[C@@]2(C)[C@H]3CC[C@]2(O)C(C)=O)C1`, for which the growth in the assay with HCT-15 colon was 102%; in the assay with HT29 colon, 107%; with SNB-75 CNS, 94.9%; in the assay on SNB-19 CNS, 102%; with U251 CNS it was 94%; in the assay with PC-3 prostate, 95.7%. Besides, the growth with SK-MEL-5 melanoma was 94%; in the assay on UACC-62 melanoma, 91%; with LOX IMVI melanoma, 99.2%; in the assay on SK-MEL-28 melanoma, 103%; with SK-MEL-2 melanoma, 117%; with EKVX NSCLC, 87.1%. For the same compound, the growth was 96.4% in the assay on SN12C renal; 92.7% with UO-31 renal; 99.2% in the assay on TK-10 renal; 88.6% in the assay on ACHN renal; 99.3% in the assay on CAKI-1 renal; 90% with A498 renal. For the same compound, the growth in the assay with CCRF-CEM leukemia was 98.9%.
Consider `CN1CCN(CCCOc2ccc3ncnc(Nc4ccc(Oc5cccc(C(F)(F)F)c5)c(Cl)c4)c3c2)CC1`, for which the growth is -55.7% (active) with HCT-15 colon; -26.9% (active) in the assay with HT29 colon; -21.1% (active) with SNB-75 CNS; 41.7% with SNB-19 CNS; -11% (active) in the assay with U251 CNS; 7.28% (active) in the assay on PC-3 prostate. Also, the growth in the assay with SK-MEL-5 melanoma was -96.8% (active); in the assay on UACC-62 melanoma, -75.7% (active); in the assay with LOX IMVI melanoma, -87.7% (active); with SK-MEL-28 melanoma, -93.2% (active); in the assay on SK-MEL-2 melanoma it was 40.3%; in the assay with EKVX NSCLC, 36.6%. For the same compound, the growth in the assay on SN12C renal is 27.1%; with UO-31 renal it was 20.1%; in the assay with TK-10 renal, 19.3%; in the assay with ACHN renal, -37.5% (active); with CAKI-1 renal it was 0.55% (active); in the assay on A498 renal, 63.1%. Also, the growth in the assay with CCRF-CEM leukemia was -9.94% (active); in the assay on MOLT-4 leukemia, 3.44% (active).
For the compound `CCOC(=O)c1c(O)cc(-c2ccccc2)cc1-c1sc(N(C)Cc2ccccc2)nc1Cl`, the growth in the assay on HCT-15 colon was 101%; in the assay on HT29 colon it was 110%; in the assay on SNB-75 CNS it was 89.9%; in the assay with SNB-19 CNS it was 101%; in the assay on U251 CNS, 98%; in the assay with PC-3 prostate, 97%. Further, the growth in the assay on SK-MEL-5 melanoma was 101%; with UACC-62 melanoma, 92.6%; in the assay on LOX IMVI melanoma, 97%; in the assay on SK-MEL-28 melanoma it was 101%; in the assay on SK-MEL-2 melanoma, 101%; in the assay on EKVX NSCLC, 101%. Further, the growth was 97.3% with SN12C renal; 96.8% in the assay with UO-31 renal; 108% in the assay on TK-10 renal; 97.2% in the assay with ACHN renal; 87.9% in the assay on CAKI-1 renal; 108% in the assay on A498 renal. In addition, in the assay with CCRF-CEM leukemia, the growth is 96.3%.
As for `COc1ccc(/C=C/C(=O)c2ccc(Nc3ncnc4ccccc34)cc2)cc1OC`, the growth was 75.9% in the assay on HCT-15 colon; 13.9% in the assay with HT29 colon; 92.2% with SNB-75 CNS; 79.1% with SNB-19 CNS; 54.1% in the assay with U251 CNS; 65.4% with PC-3 prostate. The growth is 91.9% with SK-MEL-5 melanoma; 87.1% with UACC-62 melanoma; 44.2% with LOX IMVI melanoma; 98.1% in the assay with SK-MEL-28 melanoma; 124% with SK-MEL-2 melanoma; 78.3% in the assay with EKVX NSCLC. Moreover, the growth in the assay on SN12C renal was 88.5%; in the assay with UO-31 renal it was 71.2%; in the assay with TK-10 renal, 98.8%; in the assay with ACHN renal it was 88.8%; in the assay with CAKI-1 renal, 75.6%; with A498 renal it was 77.6%. For the same compound, the growth in the assay with CCRF-CEM leukemia was 49.7%; in the assay with MOLT-4 leukemia, 48.2%.
